Assay outcomes from PubChem BioAssay.
TGFb inhibitor: TGF-b pathway inhibition | HepG2 CAGA-GFP TGF-b/SMAD3 reporter, GFP fluorescence, 18 h; TGF-beta stimulated, 500 pg/mL final | Potency, µM (highest dose often 46.1 µM), most hits filed as inhibitors | 410,000 compounds, 1.2% hits; note: nearly all actives have a fitted effect of over 65% in size
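GFP signal (ex488/em500-530) from TGF-beta-stimulated HEPG2 CAGA-GFP cells, 500 pg/mL final, 18 h at 37 degrees C in DMEM plus 1% FBS, normalized to unstimulated and DMSO-stimulated controls.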
Apoferritin bind: candidate novel general anesthetic via apoferritin binding; P02791; apoferritin/1-aminoanthracene competitive binding, fluorescence; Potency, µM (highest dose often 77.5 µM), most hits filed as inhibitors; 350,000 compounds, 0.074% hits; AID 485281; note: nearly all actives have a fitted effect of over 20% in size
Target sequence (P02791 2-175 limits assumed): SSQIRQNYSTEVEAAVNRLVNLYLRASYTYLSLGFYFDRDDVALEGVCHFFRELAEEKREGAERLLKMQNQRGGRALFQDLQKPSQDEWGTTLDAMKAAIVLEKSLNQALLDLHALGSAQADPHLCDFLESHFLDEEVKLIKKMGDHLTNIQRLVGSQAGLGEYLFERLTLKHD
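Horse-spleen apoferritin (10 uM) was mixed with 50% saturated 1-aminoanthracene in PBS, exposed to compounds for 10 min at room temperature, and read for fluorescence (ex 380 nm, em 535 nm). Competitive displacement was fitted with a four-parameter Hill equation.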
HepG2 tox: HepG2 cytotoxicity, counter-screen for TGF-b inhibitors | HepG2 CAGA-GFP viability, ATP luminescence, 18 h | Potency, µM (series often up to 46.1 µM), hits mostly cytotoxic | 410,000 compounds, 0.76% hits
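HepG2 CAGA-GFP cells (1000/well, DMEM with 1% FBS) received compound, then TGF-beta at 500 pg/mL final, and were incubated 18 hours at 37 degrees C. Viability was read by CellTiter-Glo luminescence. Media-only wells were set as complete cell-killing and DMSO as no toxicity.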
ATXN2 expr inh: reduces ATXN2 reporter expression in HEK-293 cells; Potency, µM (titrated, usually from 57 µM), most hits filed as inhibitors; HEK-293 ATXN2-luciferase reporter, luminescence, 24 h; 360,000 compounds, 0.72% hits; note: nearly all actives have a fitted effect of over 55% in size
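ATXN2-luciferase reporter cells (luciferase flanked by upstream and downstream ATXN2 gene portions) were treated 24 h at 37 °C with compounds at up to 57 uM. SteadyGlo luminescence gave expression; GF-AFC fluorescence gave viability.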
ATXN viability: cell viability loss in ATXN counter-screen; S2 cells (HEK-293 line with an ATXN2-luciferase reporter) viability, CellTiter-Fluor protease fluorescence, 24 h; Potency, µM (titrated, usually from 56.7 µM), actives largely listed as cytotoxic; 400,000 compounds, 0.49% hits; AID 651635; note: nearly all actives have a fitted effect of over 40% in size
Of the large screens only hits and unclear results are named; the others gave an inactive call. Most compounds without a hit are left out; they make up all but 2.4% or so of the library. Calls come from the whole dose curve; as a rule, active = well fitted curve in the direction sought with a large enough effect; inconclusive = small, poorly fitted or top-dose-only effect, or another doubt; inactive = no such curve, though single readings can be large; an effect the other way counts as inactive or inconclusive.

CC[C@@H](CO)NCCN[C@@H](CC)CO	none (no result: TGFb inhibitor, Apoferritin bind, HepG2 tox)
COc1ccc2c(CNCCc3cccs3)c(C(=O)O)n(Cc3ccc(F)cc3Cl)c2c1	TGFb inhibitor inconclusive, HepG2 tox 18µM (no result: ATXN2 expr inh, ATXN viability)
CC1CCCN(S(=O)(=O)c2ccc(NC(=O)CNC3CCCC3)cc2)C1 (stereo not drawn)	ATXN2 expr inh inconclusive
CCOc1ccc(CCN2C(=S)N([C@@H](Cc3ccccc3)CN3CCC[C@@H]3CN3C(=S)NC[C@@H]3CC(C)C)C[C@@H]2Cc2ccccc2)cc1	none (no result: TGFb inhibitor, Apoferritin bind, HepG2 tox)
O=C(C[n+]1ccccc1)c1ccc(O)c(O)c1	none (no result: Apoferritin bind, ATXN2 expr inh, ATXN viability)
CC1=C(C(=O)OCc2ccccc2)C(c2ccccc2OS(=O)(=O)c2ccc([N+](=O)[O-])cc2)NC(=O)N1CCCC(=O)O (stereo not drawn)	none (no result: Apoferritin bind)
CCN1CCN(CCCNC(=O)c2ccc3c(c2)sc2nc(-c4ccc(C)cc4)cn23)CC1	none (no result: ATXN2 expr inh, ATXN viability)
Cn1c(=O)c2c(O)c([N+](=O)[O-])c(=O)n(C)c2n(C)c1=O	HepG2 tox 11µM
CC(C)c1ccc(Nc2ncnc3onc(-c4ccc(F)cc4)c23)cc1	none
COc1ccc(-c2nc(N/N=C(\C)c3ccc(O)cc3)c3ccccc3n2)cc1	TGFb inhibitor 14µM, ATXN2 expr inh inconclusive, ATXN viability inconclusive
Cc1ccc2nc(NC(=O)c3cccs3)sc2c1	ATXN viability inconclusive
O=C(N/N=C\c1ccccn1)c1ccccc1O	TGFb inhibitor inconclusive, HepG2 tox 3.16µM
Cc1ccc(F)c(C2C3C=CCC(c4ccccc4)C3C(=O)N2Cc2ccccc2)c1 (stereo not drawn)	TGFb inhibitor 13µM (no result: ATXN2 expr inh, ATXN viability)
O=C(Nc1cc(C(F)(F)F)ccc1F)C1Cc2c(-c3ccccc3Oc3ccccc3)ccnc2O1 (stereo not drawn)	TGFb inhibitor inconclusive, ATXN viability inconclusive (no result: Apoferritin bind)
COc1ccc(-c2ccc(F)cc2)cc1C1C2C=CCC(C)C2C(=O)N1Cc1ccccc1 (stereo not drawn)	none (no result: ATXN2 expr inh, ATXN viability)
CC(=O)C(Cc1ccccc1)NC(=O)COC(=O)c1cc(S(=O)(=O)N2CCOCC2)ccc1F (stereo not drawn)	none (no result: Apoferritin bind, ATXN2 expr inh)
O=C(Nc1nc2c(s1)CCCC2)c1cccs1	HepG2 tox 10µM
CCn1c2ccccc2c2cc(NC(=O)COC(=O)C3CCC(=O)N3)ccc21 (stereo not drawn)	ATXN2 expr inh 17.8µM
C=Cc1ccc(Cn2c(C(=O)O)c(CNCc3cccs3)c3ccc(C)cc32)cc1	TGFb inhibitor inconclusive, HepG2 tox 13µM, ATXN2 expr inh inconclusive (no result: ATXN viability)
Cc1ccc2c(c1)-c1cc(C)nn1C(c1cc(Br)ccc1O)N2 (stereo not drawn)	TGFb inhibitor inconclusive
COc1cc(/C=N/O)ccc1OCc1ccc(C(=O)O)cc1	ATXN2 expr inh 0.708µM
CC(NNC(=S)N1CCCCCC1)c1ccc2ccccc2n1 (stereo not drawn)	TGFb inhibitor inconclusive, ATXN2 expr inh 8.9µM (no result: Apoferritin bind, ATXN viability)
Cc1cnnc2ccccc12	none (no result: Apoferritin bind, ATXN2 expr inh, ATXN viability)
CC(=O)Nc1ccc(S(=O)(=O)N2CCN(Cc3ccncc3)CC2)cc1	none
COC(=O)c1sc(NC(=O)c2ccco2)nc1C	none
Cc1cccc(-c2nc(Nc3ccc(N4CCOCC4)cc3)c3ccccc3n2)c1	ATXN viability inconclusive
CC(C)c1cc(C(=O)N2Cc3ccc(CN4CCN(C)CC4)cc3C2)c(O)cc1O	ATXN2 expr inh 0.22µM (no result: TGFb inhibitor, Apoferritin bind, HepG2 tox, ATXN viability)
O=C(N/N=C/c1cccc2cccnc12)c1ccccc1O	TGFb inhibitor inconclusive, ATXN viability 3.55µM (no result: ATXN2 expr inh)
Cc1ccccc1NCc1ccc([N+](=O)[O-])s1	Apoferritin bind 8.9µM (no result: ATXN viability)
COc1cc(=O)n2c(c1C(=O)N(C)C(C)c1ccco1)CCN(C(=O)c1ccc(C(C)=O)cc1)CC2 (stereo not drawn)	none (no result: TGFb inhibitor, Apoferritin bind, HepG2 tox, ATXN2 expr inh)
CN1C2CC(OC(=O)C(CO)c3ccccc3)C[C@@H]1[C@H]1OC21 (stereo partly drawn)	none (no result: TGFb inhibitor, HepG2 tox, ATXN2 expr inh, ATXN viability)
COc1cccc(-c2cccc(-c3nc(C(=O)NCc4ccc5c(c4)OCO5)cc4c3[C@H](CCO)N(S(=O)C(C)(C)C)C4)c2)c1 (stereo partly drawn)	TGFb inhibitor 15.8µM, ATXN2 expr inh inconclusive, ATXN viability 17.8µM (no result: Apoferritin bind)
CCn1nc(C)c(C(=O)Nc2cc(Oc3cc(C)cc(C)c3)cc([N+](=O)[O-])c2)c1C	TGFb inhibitor 14µM, Apoferritin bind inconclusive
CCOc1ccc(C2NC(=O)c3n[nH]c(C)c32)cc1 (stereo not drawn)	none
CCC[C@@H]1C[C@@]1(CCC)[C@@H](NP(=O)(c1ccccc1)c1ccccc1)c1ccc(C(=O)OC)cc1	TGFb inhibitor 11µM, HepG2 tox 14µM, ATXN2 expr inh inconclusive, ATXN viability inconclusive
COc1cc(OC)cc(-c2cc3nc(C)c(CCC(=O)O)c(C)n3n2)c1	ATXN2 expr inh 0.71µM
COc1cc(NS(=O)(=O)c2ccc(C)cc2)c2ncccc2c1	TGFb inhibitor inconclusive, ATXN2 expr inh 4.5µM, ATXN viability inconclusive
Cc1cccc(NCc2ccc([N+](=O)[O-])s2)c1	Apoferritin bind 16µM, ATXN viability inconclusive
COC(=O)[C@H](CCSC)NC(=O)C/C=C\[C@@H](C)[C@@H](CO)OC	none (no result: TGFb inhibitor, HepG2 tox, ATXN2 expr inh, ATXN viability)
O=Cc1ccc(O)c2ncccc12	TGFb inhibitor 4µM, HepG2 tox 4.5µM, ATXN2 expr inh 3.5µM (no result: ATXN viability)
COc1cccc(-c2cccc(-c3nc(C(=O)Nc4ccc(-c5ccccc5)cc4)cc4c3[C@H](CCO)N(S(=O)C(C)(C)C)C4)c2)c1 (stereo partly drawn)	TGFb inhibitor inconclusive, ATXN2 expr inh inconclusive (no result: Apoferritin bind)
COc1ccc(CNC(=O)Cn2c(=O)n3nc(-c4ccc(OC)cc4)nc3c3ccccc32)cc1	none
CCCCNC1=CC(=O)C(=O)c2ccccc21	TGFb inhibitor 3.55µM, HepG2 tox 7.08µM, ATXN viability inconclusive (no result: ATXN2 expr inh)
COc1ccc(C2(C(=O)Nc3cc(C)on3)CCOCC2)cc1	none
